± gives the standard deviation of the averaged measurements.
Tests used:
[1] = test system: DLD1; assay: cell viability (CellTiter-Glo) relative to plate median (fraction of plate median); higher = more viable cells; conditions: 5 µM; treatment time 24 h; reporter: 7TFP
Summary of the method: (§1)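 Cells were seeded in 384-well plates; these were colorectal cancer lines stably transduced with lentiviral 7TFP or TCF4/Wnt firefly luciferase reporters. After 24 h, library compounds went in at a final 5 µM, and exposure lasted 24 h. Parallel plates were then read for firefly luciferase or CellTiterGlo luminescence, each well normalised to its plate median, with two independent replicates averaged.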

[2] = test system: HCT116; assay: as above; conditions: 5 µM; treatment time 24 h; reporter: TCF4/Wnt
Summary of the method: as §1

[3] = test system: SW480; assay: as above; conditions: 5 µM; treatment time 24 h; reporter: 7TFP
Summary of the method: as §1

[4] = test system: DLD1; assay: TCF/Wnt firefly luciferase reporter signal relative to plate median (fraction of plate median); higher = higher Wnt reporter signal; conditions: 5 µM; treatment time 24 h; reporter: 7TFP
Summary of the method: as §1

[5] = test system: SW480; assay: as above; conditions: 5 µM; treatment time 24 h; reporter: 7TFP
Summary of the method: as §1

[6] = test system: DLD1; assay: cell viability (CellTiter-Glo) relative to plate median (fraction of plate median); higher = more viable cells; conditions: 10 µM, treatment time 24 h
Summary of the method: (§2)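 Colorectal cancer cell lines stably transduced with lentiviral TCF/Wnt firefly luciferase reporters (7TFP or TCF4/Wnt) were seeded in 384-well plates. 24 h later they received kinase inhibitor library compounds at a final 10 µM for 24 h. Parallel plates were read for firefly luciferase or CellTiterGlo luminescence on a Tecan F500 reader. Each well's signal was normalised to the plate median (webcellHTS2, additive, no log transformation), and the mean of two independent replicates is reported.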

[7] = test system: HCT116; assay: as above; conditions: 10 µM; treatment time 24 h; reporter: TCF4/Wnt
Summary of the method: as §2

[8] = test system: SW480; assay: as above; conditions: 10 µM; treatment time 24 h; reporter: 7TFP
Summary of the method: as §2

[9] = test system: DLD1; assay: TCF/Wnt firefly luciferase reporter signal relative to plate median (fraction of plate median); higher = higher Wnt reporter signal; conditions: 10 µM, treatment time 24 h
Summary of the method: as §2

[10] = test system: HCT116; assay: as above; conditions: 10 µM; treatment time 24 h; reporter: TCF4/Wnt
Summary of the method: as §2

[11] = test system: SW480; assay: as above; conditions: 10 µM; treatment time 24 h; reporter: 7TFP
Summary of the method: as §2

Q: With `CCN(CC)CCNC(=O)c1ccc(N)cc1` as the molecule, how does the cell viability [1] read?
A: 1 ± 0.083

Q: What about the cell viability [2] of the same molecule?
A: 0.988 ± 0.06

Q: And the cell viability [3]?
A: 1.02 ± 0.055

Q: And the “TCF/Wnt firefly luciferase reporter signal” value [4]?
A: 1.045 ± 0.0071

Q: And the “TCF/Wnt firefly luciferase reporter signal” value [5]?
A: 1.08 ± 0.099

Q: `NC[C@H]1O[C@H](O[C@H]2[C@H](O)[C@@H](O[C@H]3O[C@H](CO)[C@@H](O)[C@H](N)[C@H]3O)[C@H](N)C[C@@H]2N)[C@H](N)C[C@@H]1O` was tested. Which cell viability [1] did it give?
A: 0.854 ± 0.012

Q: What about the cell viability [2] of the same molecule?
A: 0.922 ± 0.073

Q: And the cell viability [3]?
A: 0.998 ± 0.06

Q: What about the “TCF/Wnt firefly luciferase reporter signal” value [4] of the same molecule?
A: 0.992 ± 0.0042

Q: What about the “TCF/Wnt firefly luciferase reporter signal” value [5] of the same molecule?
A: 1.05 ± 0.076

Q: For `CN(C)[C@@H]1C(O)=C(C(N)=O)C(=O)[C@@]2(O)C(O)=C3C(=O)c4c(O)ccc(Cl)c4[C@@H](O)[C@H]3C[C@@H]12`, which cell viability [1] is on record?
A: 0.943 ± 0.025

Q: What about the cell viability [2] of the same molecule?
A: 0.96 ± 0.071

Q: What about the cell viability [3] of the same molecule?
A: 0.959 ± 0.0085

Q: And the “TCF/Wnt firefly luciferase reporter signal” value [4]?
A: 0.924 ± 0.067

Q: And the “TCF/Wnt firefly luciferase reporter signal” value [5]?
A: 0.983 ± 0.039

Q: `C[C@@H](Oc1cc(-c2cnn(C3CCNCC3)c2)cnc1N)c1c(Cl)ccc(F)c1Cl` was tested. Which cell viability ([6]; reporter: 7TFP) did it give?
A: 0.882 ± 0.067

Q: What about the cell viability ([6]; reporter: TCF4/Wnt) of the same molecule?
A: 1.04 ± 0.042

Q: And the cell viability [7]?
A: 0.674 ± 0.1

Q: What about the cell viability [8] of the same molecule?
A: 0.996 ± 0.048

Q: And the “TCF/Wnt firefly luciferase reporter signal” value ([9]; reporter: 7TFP)?
A: 0.833 ± 0.16

Q: What about the “TCF/Wnt firefly luciferase reporter signal” value ([9]; reporter: TCF4/Wnt) of the same molecule?
A: 0.831 ± 0.077

Q: What about the “TCF/Wnt firefly luciferase reporter signal” value [10] of the same molecule?
A: 0.978 ± 0.29

Q: And the “TCF/Wnt firefly luciferase reporter signal” value [11]?
A: 0.682 ± 0.15

Q: Which results are given for `CC(=O)NS(=O)(=O)c1ccc(NC(=O)c2ccccc2C(=O)O)cc1`?
A: cell viability [1]: 0.946 ± 0.047; cell viability [2]: 0.905 ± 0.13; cell viability [3]: 0.93 ± 0.035; TCF/Wnt firefly luciferase reporter signal [4]: 1.04 ± 0.057; TCF/Wnt firefly luciferase reporter signal [5]: 1.1 ± 0.042

Q: How did the cell viability [1] turn out when `Clc1ccccc1C(c1ccccc1)(c1ccccc1)n1ccnc1` was run?
A: 1.05 ± 0.089

Q: What about the cell viability [2] of the same molecule?
A: 1 ± 0.11

Q: What about the cell viability [3] of the same molecule?
A: 0.956 ± 0.0042

Q: And the “TCF/Wnt firefly luciferase reporter signal” value [4]?
A: 0.938 ± 0.086

Q: And the “TCF/Wnt firefly luciferase reporter signal” value [5]?
A: 1.08 ± 0.014

Q: How did the “TCF/Wnt firefly luciferase reporter signal” value [4] turn out when `CN1C2CCC1CC(OC(=O)C(O)c1ccccc1)C2` (stereo not drawn) was run?
A: 1.05 ± 0.042

Q: And the “TCF/Wnt firefly luciferase reporter signal” value [5]?
A: 1.12 ± 0.021

Q: Which cell viability [1] does the source give for `CC(C)NCC(O)COc1cccc2ccccc12` (stereo not drawn) here?
A: 0.927 ± 0.16

Q: And the cell viability [2]?
A: 0.997 ± 0.047

Q: And the cell viability [3]?
A: 1.03 ± 0.044

Q: What about the “TCF/Wnt firefly luciferase reporter signal” value [4] of the same molecule?
A: 1.01 ± 0.044

Q: What about the “TCF/Wnt firefly luciferase reporter signal” value [5] of the same molecule?
A: 0.9935 ± 0.0092

Q: `CC(C)(C)c1cnc(CSc2cnc(NC(=O)C3CCNCC3)s2)o1` was tested. Which cell viability ([6]; reporter: 7TFP) did it give?
A: 1.09 ± 0.12

Q: And the cell viability ([6]; reporter: TCF4/Wnt)?
A: 1.06 ± 0.23

Q: And the cell viability [7]?
A: 0.786 ± 0.17

Q: And the cell viability [8]?
A: 1.3 ± 0.099

Q: What about the “TCF/Wnt firefly luciferase reporter signal” value ([9]; reporter: 7TFP) of the same molecule?
A: 0.462 ± 0.047

Q: What about the “TCF/Wnt firefly luciferase reporter signal” value ([9]; reporter: TCF4/Wnt) of the same molecule?
A: 1.06 ± 0.92

Q: And the “TCF/Wnt firefly luciferase reporter signal” value [10]?
A: 0.228 ± 0.0071

Q: And the “TCF/Wnt firefly luciferase reporter signal” value [11]?
A: 0.84 ± 0.025

Q: `NC(=O)c1ccc([N+](=O)[O-])cc1Cl` was tested. Which cell viability [1] did it give?
A: 1.02 ± 0.047

Q: What about the cell viability [2] of the same molecule?
A: 1.1 ± 0.057

Q: And the cell viability [3]?
A: 1 ± 0.014

Q: And the “TCF/Wnt firefly luciferase reporter signal” value [4]?
A: 0.894 ± 0.19

Q: And the “TCF/Wnt firefly luciferase reporter signal” value [5]?
A: 0.967 ± 0.075

Q: `C=CCSCC=C` was tested. Which cell viability [1] did it give?
A: 0.9785 ± 0.0078

Q: And the cell viability [2]?
A: 0.967 ± 0.047

Q: What about the cell viability [3] of the same molecule?
A: 0.98 ± 0.029

Q: What about the “TCF/Wnt firefly luciferase reporter signal” value [4] of the same molecule?
A: 0.959 ± 0.015

Q: And the “TCF/Wnt firefly luciferase reporter signal” value [5]?
A: 0.95 ± 0.05

Q: How did the cell viability [1] turn out when `CO/N=C(\C(=O)N[C@@H]1C(=O)N2C(C(=O)OC(C)OC(C)=O)=C(COC(N)=O)CS[C@H]12)c1ccco1` (stereo partly drawn) was run?
A: 1.03

Q: What about the cell viability [2] of the same molecule?
A: 1.05 ± 0.079

Q: And the cell viability [3]?
A: 0.9685 ± 0.005

Q: And the “TCF/Wnt firefly luciferase reporter signal” value [4]?
A: 0.981 ± 0.027

Q: What about the “TCF/Wnt firefly luciferase reporter signal” value [5] of the same molecule?
A: 1

Q: For `CC(=O)N[C@@H](Cc1c[nH]c2ccccc12)C(=O)O`, which cell viability [1] is on record?
A: 0.953 ± 0.0014

Q: And the cell viability [2]?
A: 0.955 ± 0.093

Q: And the cell viability [3]?
A: 0.985 ± 0.021

Q: And the “TCF/Wnt firefly luciferase reporter signal” value [4]?
A: 0.905 ± 0.1

Q: What about the “TCF/Wnt firefly luciferase reporter signal” value [5] of the same molecule?
A: 0.961 ± 0.016

Q: Which results are given for `COC1=C(O)C(=O)c2c(cc3oc(C(C)=O)c(O)c3c2O)C1=O`?
A: cell viability [1]: 1.03 ± 0.055; cell viability [2]: 1.07 ± 0.064; cell viability [3]: 0.985 ± 0.064; TCF/Wnt firefly luciferase reporter signal [4]: 1.05 ± 0.11; TCF/Wnt firefly luciferase reporter signal [5]: 0.949 ± 0.027

Q: For `OC(c1cc(C(F)(F)F)nc2c(C(F)(F)F)cccc12)C1CCCCN1` (stereo not drawn), which cell viability [1] is on record?
A: 0.953 ± 0.033

Q: And the cell viability [2]?
A: 1.005 ± 0.0071

Q: What about the cell viability [3] of the same molecule?
A: 1.02 ± 0.051

Q: And the “TCF/Wnt firefly luciferase reporter signal” value [4]?
A: 1.18 ± 0.028

Q: And the “TCF/Wnt firefly luciferase reporter signal” value [5]?
A: 1.11 ± 0.057

— the supplement of paper PMC6522484
